Assay results published in publication PMC3218832.

Legend:
Experiment in all cases: protein binding microarray; high values mean tight binding
Conditions in all cases: dsDNA, one strand shown
[1] = molecular target: RELARELA (p65 homodimer) (Homo sapiens, UniProt Q04206 1-307)
[2] = molecular target: p50p50 homodimer (Homo sapiens, UniProt P19838 7-356)
[3] = molecular target: T1, p52p52 homodimer (Homo sapiens, UniProt Q00653 4-332)
T1 sequence: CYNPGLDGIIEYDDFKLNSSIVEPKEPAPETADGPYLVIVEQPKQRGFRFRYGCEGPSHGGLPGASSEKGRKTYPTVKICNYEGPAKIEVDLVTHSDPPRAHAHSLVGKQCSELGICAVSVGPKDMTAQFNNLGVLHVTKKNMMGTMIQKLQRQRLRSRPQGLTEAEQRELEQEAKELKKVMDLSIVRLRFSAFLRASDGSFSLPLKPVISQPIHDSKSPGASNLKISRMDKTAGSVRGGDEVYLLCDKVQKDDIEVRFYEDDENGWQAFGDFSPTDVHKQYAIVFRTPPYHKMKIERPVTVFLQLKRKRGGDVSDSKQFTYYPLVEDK

[4] = molecular target: RELA (p65) subunit of heterodimer;p50 subunit (Homo sapiens;Homo sapiens, UniProt Q04206;P19838 1-307;7-356)
Sequence of RELA (p65) subunit of heterodimer;p50 subunit (Q04206 1-307, chain 1 of 2): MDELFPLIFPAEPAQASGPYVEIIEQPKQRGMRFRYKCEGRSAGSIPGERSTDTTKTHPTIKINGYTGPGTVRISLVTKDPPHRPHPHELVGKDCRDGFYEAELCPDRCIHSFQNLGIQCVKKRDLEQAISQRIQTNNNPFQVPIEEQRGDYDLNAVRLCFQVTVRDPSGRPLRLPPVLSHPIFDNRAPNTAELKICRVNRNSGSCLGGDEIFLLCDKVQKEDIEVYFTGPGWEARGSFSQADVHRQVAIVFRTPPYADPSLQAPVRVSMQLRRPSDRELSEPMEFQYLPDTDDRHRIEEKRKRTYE
Sequence of RELA (p65) subunit of heterodimer;p50 subunit (P19838 7-356, chain 2 of 2): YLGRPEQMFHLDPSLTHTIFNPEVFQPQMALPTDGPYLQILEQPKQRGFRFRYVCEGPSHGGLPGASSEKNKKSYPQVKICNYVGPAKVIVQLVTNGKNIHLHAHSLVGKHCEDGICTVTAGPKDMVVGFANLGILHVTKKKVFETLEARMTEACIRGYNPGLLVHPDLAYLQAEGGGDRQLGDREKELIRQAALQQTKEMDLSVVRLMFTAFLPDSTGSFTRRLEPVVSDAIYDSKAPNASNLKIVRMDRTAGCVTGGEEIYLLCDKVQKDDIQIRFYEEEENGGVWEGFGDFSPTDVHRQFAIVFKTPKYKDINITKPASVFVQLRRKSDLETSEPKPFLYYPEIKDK

[5] = molecular target: RELA (p65) subunit of heterodimer;p52 subunit (Homo sapiens;Homo sapiens, UniProt Q04206;Q00653 1-307;4-332)
[6] = molecular target: RELB subunit;p50 subunit (Homo sapiens;Homo sapiens, UniProt Q01201;P19838 120-401;7-356)
[7] = molecular target: T2, RELB subunit;p52 subunit (Homo sapiens;Homo sapiens, UniProt Q01201;Q00653 120-401;4-332)
T2 sequence 1: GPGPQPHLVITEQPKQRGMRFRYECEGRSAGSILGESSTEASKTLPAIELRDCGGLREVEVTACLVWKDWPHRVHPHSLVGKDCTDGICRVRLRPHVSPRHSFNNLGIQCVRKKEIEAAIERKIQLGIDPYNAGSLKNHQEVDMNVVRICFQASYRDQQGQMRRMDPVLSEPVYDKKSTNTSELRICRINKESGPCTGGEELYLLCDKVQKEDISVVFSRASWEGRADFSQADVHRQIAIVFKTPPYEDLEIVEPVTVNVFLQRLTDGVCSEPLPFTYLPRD
T2 sequence 2: T1 sequence

[8] = molecular target: C-Rel subunit;p50 subunit (Homo sapiens;Homo sapiens, UniProt Q04864;P19838 1-285;7-356)
[9] = molecular target: T3, C-Rel subunit;p52 subunit (Homo sapiens;Homo sapiens, UniProt Q04864;Q00653 1-285;4-332)
T3 sequence 1: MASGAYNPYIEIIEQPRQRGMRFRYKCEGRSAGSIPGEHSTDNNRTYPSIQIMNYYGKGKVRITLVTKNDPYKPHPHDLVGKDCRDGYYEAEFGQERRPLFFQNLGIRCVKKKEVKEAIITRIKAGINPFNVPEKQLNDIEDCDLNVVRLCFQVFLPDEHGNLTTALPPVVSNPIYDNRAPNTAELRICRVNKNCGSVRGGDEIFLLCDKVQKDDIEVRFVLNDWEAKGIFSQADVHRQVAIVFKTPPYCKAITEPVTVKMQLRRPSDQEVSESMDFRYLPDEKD
T3 sequence 2: T1 sequence

Sequence of p50p50 homodimer (P19838 7-356): as the sequence (P19838 7-356, chain 2 of 2) above
Sequence of RELARELA (p65 homodimer) (Q04206 1-307): as the sequence (Q04206 1-307, chain 1 of 2) above

| Sequence | binding signal [1] | binding signal [2] | binding signal [3] | binding signal [4] | binding signal [5] | binding signal [6] | binding signal [7] | binding signal [8] | binding signal [9] |
| --- | --- | --- | --- | --- | --- | --- | --- | --- | --- |
| AGGATACCCCC | 0.417 z-score | 1.14 z-score | 0.992 z-score | 1.34 z-score | 1.29 z-score | 1.01 z-score | 1.54 z-score | 0.882 z-score | 1.24 z-score |
| GAAGTGCTCCT | -0.661 z-score | -1.67 z-score | -0.792 z-score | -0.918 z-score | -1.01 z-score | -1.33 z-score | -1.22 z-score | -1.67 z-score | -1 z-score |
| CGGTGCTTCCC | 0.809 z-score | 0.562 z-score | 2.72 z-score | 1.22 z-score | 1.98 z-score | 1.09 z-score | 2.06 z-score | 0.924 z-score | 2.22 z-score |
| GGAAACCTCCT | 0.339 z-score | -1.26 z-score | -0.526 z-score | -0.425 z-score | -0.573 z-score | -1.02 z-score | -0.75 z-score | -0.436 z-score | -0.293 z-score |
| GAGGGTGTCCC | 0.223 z-score | 0.0932 z-score | 0.206 z-score | 0.366 z-score | 0.191 z-score | 0.314 z-score | 0.399 z-score | 0.469 z-score | 0.107 z-score |
| GAAGGGACCCC | -0.812 z-score | 0.244 z-score | 0.629 z-score | -0.173 z-score | 0.512 z-score | 0.268 z-score | 0.639 z-score | -0.159 z-score | 0.296 z-score |
| CAAGTCACCCC | -0.939 z-score | -0.66 z-score | -0.2 z-score | -0.704 z-score | -0.613 z-score | -0.284 z-score | -0.0361 z-score | -0.183 z-score | -0.366 z-score |
| CGGAGGCCCCC | -1.02 z-score | 0.282 z-score | -0.0558 z-score | 0.494 z-score | 0.175 z-score | -0.0407 z-score | 0 z-score | 0.165 z-score | 0.393 z-score |
| GGAGGACCCCT | -0.648 z-score | -0.192 z-score | -0.0995 z-score | 0.108 z-score | 0.173 z-score | -0.321 z-score | -0.0771 z-score | 0 z-score | 0.275 z-score |
| GGGTGTGTCCC | 0.547 z-score | 0.331 z-score | 1.38 z-score | 0.647 z-score | 1.02 z-score | 0.42 z-score | 0.593 z-score | 0.648 z-score | 0.813 z-score |
| CAGATCCCCCT | -0.0668 z-score | 1.6 z-score | 1.41 z-score | 2.39 z-score | 1.76 z-score | 2.45 z-score | 2.37 z-score | 1.85 z-score | 1.37 z-score |
| CAATTACCCCT | 0.378 z-score | 1.06 z-score | 0.863 z-score | 0.727 z-score | 1.01 z-score | 0.941 z-score | 1.38 z-score | 0.652 z-score | 0.899 z-score |
| CGGGTGCCCCC | -0.0899 z-score | 0.777 z-score | 0.373 z-score | 0.794 z-score | 0.707 z-score | 0.779 z-score | 1.05 z-score | 0.974 z-score | 0.84 z-score |
| AAGTTTCCCCT | 1.76 z-score | 1.73 z-score | 2.41 z-score | 2.47 z-score | 2.06 z-score | 2.72 z-score | 2.65 z-score | 2.01 z-score | 1.96 z-score |
| CGAGTTTCCCT | 1.14 z-score | 1.12 z-score | 1.17 z-score | 1.16 z-score | 1.16 z-score | 1.04 z-score | 1.42 z-score | 1.07 z-score | 0.975 z-score |
| GAGTAATTCCT | 0.42 z-score | -1 z-score | -0.525 z-score | -0.42 z-score | -0.441 z-score | -0.739 z-score | -0.87 z-score | -0.18 z-score | -0.195 z-score |
| AGGAGCCCCCT | -0.528 z-score | 1.32 z-score | 0.61 z-score | 1.07 z-score | 0.992 z-score | 1.2 z-score | 1.26 z-score | 1.02 z-score | 0.757 z-score |
| GGAATATCCCT | 2.04 z-score | 0.687 z-score | 1.23 z-score | 1.41 z-score | 1.36 z-score | 0.471 z-score | 1.04 z-score | 0.979 z-score | 1.6 z-score |
| CAAGAGTCCCC | 0.465 z-score | 1.31 z-score | 1.01 z-score | 1.4 z-score | 1.06 z-score | 1.44 z-score | 1.28 z-score | 0.916 z-score | 0.77 z-score |
| AGAGATCCCCC | -0.101 z-score | 1.31 z-score | 1.28 z-score | 2.02 z-score | 1.56 z-score | 1.82 z-score | 1.98 z-score | 1.37 z-score | 1.47 z-score |
| AAAGTCCCCCT | 0.889 z-score | 1.59 z-score | 1.86 z-score | 2.31 z-score | 1.72 z-score | 2.26 z-score | 2.4 z-score | 1.7 z-score | 1.82 z-score |
| AGGTAGCTCCT | -0.716 z-score | -0.916 z-score | -0.638 z-score | -0.909 z-score | -0.901 z-score | -0.802 z-score | -0.975 z-score | -1.36 z-score | -0.889 z-score |
| AGATGAACCCC | -0.232 z-score | -0.284 z-score | -0.287 z-score | -0.402 z-score | -0.342 z-score | -0.255 z-score | -0.0728 z-score | -0.464 z-score | -0.256 z-score |
| CAAGGCCCCCT | -1.53 z-score | 0.645 z-score | 0.212 z-score | 0.0559 z-score | 0.254 z-score | 0.314 z-score | 0.508 z-score | -0.126 z-score | -0.139 z-score |
| AAAATGATCCC | -0.603 z-score | -0.272 z-score | -0.265 z-score | -0.543 z-score | -0.453 z-score | -0.443 z-score | -0.704 z-score | -0.71 z-score | -0.512 z-score |
| CGAATCGCCCT | -0.52 z-score | -1.41 z-score | -0.603 z-score | -0.694 z-score | -0.649 z-score | -0.752 z-score | -0.785 z-score | -0.785 z-score | -0.657 z-score |
| CAAATGGTCCT | -0.0232 z-score | -1.33 z-score | -0.481 z-score | -1.22 z-score | -0.808 z-score | -0.726 z-score | -0.534 z-score | -1.3 z-score | -0.727 z-score |
| GAAAGACCCCC | -0.269 z-score | 0.985 z-score | 0.754 z-score | 1.12 z-score | 1.17 z-score | 0.92 z-score | 1.03 z-score | 0.485 z-score | 0.846 z-score |
| GGAAGACTCCT | -0.12 z-score | -1.87 z-score | -0.778 z-score | -0.958 z-score | -1.02 z-score | -1.23 z-score | -0.943 z-score | -1.17 z-score | -0.891 z-score |
| GAATATCCCCC | 0.817 z-score | 1.35 z-score | 1.71 z-score | 1.94 z-score | 1.64 z-score | 1.97 z-score | 1.9 z-score | 1.33 z-score | 1.58 z-score |
